Compound in this test: CN[C@@H]1C[C@H]2O[C@@](C)([C@@H]1OC)n1c3ccccc3c3c4c(c5c6ccccc6n2c5c31)C(=O)NC4 [staurosporine]
As to the kind of experiment: log2 fold change of tryptic peptide abundance, ligand vs vehicle (limited proteolysis) (log2 ratio); higher = more trypsin-susceptible (destabilized). Particulars: ligand concentration: 20 uM; sample: K562 cleared lysate; digestion: 4 min, 22 C (HT-PELSA RT4min, Orbitrap Astral).
UniProt Q5SRE5, sequence (Q5SRE5 whole entry): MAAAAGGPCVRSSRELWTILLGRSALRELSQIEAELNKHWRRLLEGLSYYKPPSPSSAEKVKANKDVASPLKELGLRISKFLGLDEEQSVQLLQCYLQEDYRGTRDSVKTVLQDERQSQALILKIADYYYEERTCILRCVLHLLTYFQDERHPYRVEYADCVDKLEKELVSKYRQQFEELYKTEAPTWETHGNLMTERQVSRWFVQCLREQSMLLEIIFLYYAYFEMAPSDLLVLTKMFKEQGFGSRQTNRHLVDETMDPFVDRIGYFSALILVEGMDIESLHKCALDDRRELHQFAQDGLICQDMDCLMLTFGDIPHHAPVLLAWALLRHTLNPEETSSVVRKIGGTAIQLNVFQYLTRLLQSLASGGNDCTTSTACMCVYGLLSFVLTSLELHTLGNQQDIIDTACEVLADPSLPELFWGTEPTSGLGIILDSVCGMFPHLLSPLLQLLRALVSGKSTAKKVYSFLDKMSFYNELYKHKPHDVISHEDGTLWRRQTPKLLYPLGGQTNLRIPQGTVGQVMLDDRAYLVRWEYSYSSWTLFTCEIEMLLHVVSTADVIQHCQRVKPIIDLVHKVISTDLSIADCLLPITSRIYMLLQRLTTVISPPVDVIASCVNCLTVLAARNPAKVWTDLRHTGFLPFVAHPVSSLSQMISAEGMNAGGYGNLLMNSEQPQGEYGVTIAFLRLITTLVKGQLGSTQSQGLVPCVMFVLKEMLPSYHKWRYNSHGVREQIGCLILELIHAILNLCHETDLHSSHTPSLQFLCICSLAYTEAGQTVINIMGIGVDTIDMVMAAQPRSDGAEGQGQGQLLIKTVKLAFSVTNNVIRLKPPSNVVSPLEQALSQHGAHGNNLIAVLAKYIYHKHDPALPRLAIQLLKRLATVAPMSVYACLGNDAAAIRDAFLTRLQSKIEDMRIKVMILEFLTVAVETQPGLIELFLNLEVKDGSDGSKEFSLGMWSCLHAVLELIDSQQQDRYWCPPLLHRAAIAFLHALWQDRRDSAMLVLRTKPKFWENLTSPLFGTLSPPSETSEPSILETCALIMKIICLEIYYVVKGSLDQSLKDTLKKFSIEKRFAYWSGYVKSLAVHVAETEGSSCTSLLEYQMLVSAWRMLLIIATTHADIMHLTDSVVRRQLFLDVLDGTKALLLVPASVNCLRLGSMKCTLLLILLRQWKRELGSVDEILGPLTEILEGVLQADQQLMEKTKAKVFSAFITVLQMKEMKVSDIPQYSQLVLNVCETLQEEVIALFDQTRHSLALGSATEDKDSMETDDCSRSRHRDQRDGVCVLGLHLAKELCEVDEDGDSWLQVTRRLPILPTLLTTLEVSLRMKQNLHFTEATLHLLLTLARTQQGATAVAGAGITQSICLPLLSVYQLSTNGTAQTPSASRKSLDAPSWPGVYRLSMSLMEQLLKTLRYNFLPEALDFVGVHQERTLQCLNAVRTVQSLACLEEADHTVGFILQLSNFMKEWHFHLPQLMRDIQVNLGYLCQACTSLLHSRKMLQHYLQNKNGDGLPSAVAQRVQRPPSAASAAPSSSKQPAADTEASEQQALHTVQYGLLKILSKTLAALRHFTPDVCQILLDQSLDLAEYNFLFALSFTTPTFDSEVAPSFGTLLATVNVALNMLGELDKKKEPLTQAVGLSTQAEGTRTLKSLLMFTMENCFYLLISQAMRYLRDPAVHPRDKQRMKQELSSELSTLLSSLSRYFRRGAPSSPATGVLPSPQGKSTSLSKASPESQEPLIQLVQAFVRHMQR
UniProt P41252, sequence (P41252 whole entry): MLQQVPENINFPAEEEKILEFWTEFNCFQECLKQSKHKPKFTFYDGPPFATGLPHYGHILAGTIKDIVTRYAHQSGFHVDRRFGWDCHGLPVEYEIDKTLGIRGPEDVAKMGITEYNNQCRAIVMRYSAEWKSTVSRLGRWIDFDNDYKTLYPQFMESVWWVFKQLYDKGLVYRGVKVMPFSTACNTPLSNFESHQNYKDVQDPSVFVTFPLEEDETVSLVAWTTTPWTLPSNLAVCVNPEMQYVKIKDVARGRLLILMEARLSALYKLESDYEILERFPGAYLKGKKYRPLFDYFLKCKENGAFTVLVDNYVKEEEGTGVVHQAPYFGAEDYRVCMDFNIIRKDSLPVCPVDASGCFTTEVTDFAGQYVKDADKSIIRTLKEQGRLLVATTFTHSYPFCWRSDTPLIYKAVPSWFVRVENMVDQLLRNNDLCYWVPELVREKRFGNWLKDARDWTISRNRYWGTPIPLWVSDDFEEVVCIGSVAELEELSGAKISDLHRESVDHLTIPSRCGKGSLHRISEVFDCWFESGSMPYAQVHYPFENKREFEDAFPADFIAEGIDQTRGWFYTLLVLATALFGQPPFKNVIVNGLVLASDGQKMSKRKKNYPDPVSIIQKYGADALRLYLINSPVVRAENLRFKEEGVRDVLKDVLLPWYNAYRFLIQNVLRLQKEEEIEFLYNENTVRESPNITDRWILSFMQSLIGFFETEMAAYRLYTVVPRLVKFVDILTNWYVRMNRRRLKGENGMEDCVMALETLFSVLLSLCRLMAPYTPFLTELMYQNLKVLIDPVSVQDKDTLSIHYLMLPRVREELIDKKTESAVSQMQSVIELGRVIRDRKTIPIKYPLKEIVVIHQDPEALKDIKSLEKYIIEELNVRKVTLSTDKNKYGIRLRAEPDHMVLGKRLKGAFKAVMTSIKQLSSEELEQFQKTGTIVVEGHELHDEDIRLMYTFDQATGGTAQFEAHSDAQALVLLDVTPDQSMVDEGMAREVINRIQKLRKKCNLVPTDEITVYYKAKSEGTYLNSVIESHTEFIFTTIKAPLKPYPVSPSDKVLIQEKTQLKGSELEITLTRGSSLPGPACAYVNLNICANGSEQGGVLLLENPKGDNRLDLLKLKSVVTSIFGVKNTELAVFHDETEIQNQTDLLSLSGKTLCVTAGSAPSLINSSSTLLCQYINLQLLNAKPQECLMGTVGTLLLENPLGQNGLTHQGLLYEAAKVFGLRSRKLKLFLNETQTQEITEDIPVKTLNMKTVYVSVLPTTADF
UniProt P22102, sequence (P22102 whole entry): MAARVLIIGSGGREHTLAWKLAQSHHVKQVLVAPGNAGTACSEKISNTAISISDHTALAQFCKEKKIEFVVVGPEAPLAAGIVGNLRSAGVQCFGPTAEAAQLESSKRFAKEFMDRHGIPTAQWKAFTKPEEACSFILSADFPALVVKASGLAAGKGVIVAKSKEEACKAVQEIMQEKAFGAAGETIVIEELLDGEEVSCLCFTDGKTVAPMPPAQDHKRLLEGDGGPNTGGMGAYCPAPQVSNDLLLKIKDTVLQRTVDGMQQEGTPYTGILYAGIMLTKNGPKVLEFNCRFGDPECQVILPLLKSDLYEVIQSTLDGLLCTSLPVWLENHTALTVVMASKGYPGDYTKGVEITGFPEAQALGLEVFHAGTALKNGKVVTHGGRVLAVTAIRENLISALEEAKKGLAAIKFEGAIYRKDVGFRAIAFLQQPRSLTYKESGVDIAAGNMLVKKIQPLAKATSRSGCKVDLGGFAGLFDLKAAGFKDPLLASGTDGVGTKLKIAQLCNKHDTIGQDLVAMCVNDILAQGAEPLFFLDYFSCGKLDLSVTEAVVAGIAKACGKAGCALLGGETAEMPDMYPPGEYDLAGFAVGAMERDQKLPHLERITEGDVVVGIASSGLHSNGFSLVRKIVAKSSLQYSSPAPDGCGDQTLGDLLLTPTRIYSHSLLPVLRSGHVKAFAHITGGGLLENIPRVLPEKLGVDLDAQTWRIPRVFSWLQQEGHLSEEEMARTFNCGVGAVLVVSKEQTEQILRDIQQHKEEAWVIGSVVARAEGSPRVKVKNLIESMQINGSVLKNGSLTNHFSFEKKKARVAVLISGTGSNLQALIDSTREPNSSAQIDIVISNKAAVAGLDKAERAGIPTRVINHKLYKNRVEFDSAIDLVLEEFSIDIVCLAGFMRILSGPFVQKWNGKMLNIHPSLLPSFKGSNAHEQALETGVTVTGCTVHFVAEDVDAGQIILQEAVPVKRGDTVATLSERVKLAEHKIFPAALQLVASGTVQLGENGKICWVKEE
UniProt Q9UJV9, sequence (Q9UJV9 whole entry): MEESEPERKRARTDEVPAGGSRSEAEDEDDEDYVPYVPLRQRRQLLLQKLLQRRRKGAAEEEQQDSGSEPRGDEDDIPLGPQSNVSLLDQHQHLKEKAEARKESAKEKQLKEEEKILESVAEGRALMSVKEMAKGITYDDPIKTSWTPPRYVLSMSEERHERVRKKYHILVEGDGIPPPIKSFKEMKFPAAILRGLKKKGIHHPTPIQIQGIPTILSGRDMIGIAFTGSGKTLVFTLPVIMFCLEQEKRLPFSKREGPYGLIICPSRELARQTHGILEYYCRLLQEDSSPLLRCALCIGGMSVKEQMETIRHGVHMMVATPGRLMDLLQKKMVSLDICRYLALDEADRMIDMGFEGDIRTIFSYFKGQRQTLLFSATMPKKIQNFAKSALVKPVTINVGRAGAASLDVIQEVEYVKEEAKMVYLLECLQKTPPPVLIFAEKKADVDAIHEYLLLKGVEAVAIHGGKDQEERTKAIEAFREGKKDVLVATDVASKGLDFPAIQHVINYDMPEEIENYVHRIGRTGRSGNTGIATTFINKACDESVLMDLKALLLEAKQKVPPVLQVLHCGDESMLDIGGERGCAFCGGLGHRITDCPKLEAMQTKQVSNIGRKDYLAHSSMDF
UniProt Q9BTE7, sequence (Q9BTE7 whole entry): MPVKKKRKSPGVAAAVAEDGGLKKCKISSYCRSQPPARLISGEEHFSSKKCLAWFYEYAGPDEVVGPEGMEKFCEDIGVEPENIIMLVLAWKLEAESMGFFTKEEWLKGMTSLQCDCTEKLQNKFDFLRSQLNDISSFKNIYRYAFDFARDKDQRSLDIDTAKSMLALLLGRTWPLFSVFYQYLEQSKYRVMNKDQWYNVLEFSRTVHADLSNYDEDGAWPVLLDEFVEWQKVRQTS
Take “UniProt O75582 (peptide sequence: VGIENFELLK, peptide start residue: 44)”: the log2 fold change was -0.481.

Regarding “DCUN1D5 (peptide sequence: SMLALLLGR, peptide start residue: 164) (UniProt Q9BTE7)”, the log2 fold change was 1.45.

Consider “TNK1 (peptide sequence: VADFGLVRPLGGAR, peptide start residue: 261) (UniProt Q13470)”, for which the log2 fold change was -3.64.

In the case of “IARS (peptide sequence: AVPSWFVR, peptide start residue: 411) (UniProt P41252)”, the log2 fold change was 0.326.

As to “NUP188 (peptide sequence: HTLNPEETSSVVR, peptide start residue: 331) (UniProt Q5SRE5)”, the log2 fold change is 1.1.

Consider “UniProt O75170 (peptide sequence: ILEAWEANDHTQAAGGMR, peptide start residue: 456)”, for which the log2 fold change is -0.977.

With “DDX41 (peptide sequence: TDEVPAGGSR, peptide start residue: 13) (UniProt Q9UJV9)”, the log2 fold change was 0.553.

In the case of “GART (peptide sequence: GDTVATLSER, peptide start residue: 966) (UniProt P22102)”, the log2 fold change came out at 0.425.

For the target “EIF3B (peptide sequence: PRPPTLLSQEQIK, peptide start residue: 706) (UniProt P55884)”, the log2 fold change stood at 0.691.

On to “AK2 (peptide sequence: NLETPLCK, peptide start residue: 86) (UniProt P54819)”, for which the log2 fold change stood at 0.399.

Turning to “VRK1 (peptide sequence: DILLQGLK, peptide start residue: 322) (UniProt Q99986)”, the log2 fold change was -0.866.
